According to PubChem BioAssay (Tox21):
Values joined by “and” are separate entries in the source; they are usually repeats but may differ in a detail not shown here. Identical values can stand only once. Records with an inconclusive call do not appear. Where a structure was tested more than once in an assay, its records may differ in their call. Active and inactive are the calls of the source. Unless noted, calls come from the whole dose curve; as a rule, active = well fitted curve in the direction sought with a large enough effect in the repeat runs; inconclusive = weak or mixed curves; inactive = no such curve, though single readings can be large; an effect the other way counts as inactive or inconclusive.

Legend:
[1] = qHTS assay for small molecules that induce genotoxicity in human embryonic kidney cells expressing luciferase-tagged ATAD5 (AID 651632); note: nearly all actives have a fitted effect of over 15% in size; note: potency is the fitted concentration of half-maximal effect
Summary of the method: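 Luminescence read-out: after 16 hr compound exposure at 37C, ATAD5-luciferase HEK293T cells received Amplite, 30 min RT, then CCD imaging. A rise in signal marks genotoxic stress.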

[2] = qHTS assay for small molecule agonists of the p53 signaling pathway - cell viability (AID 651633; calls by dose curve; note: nearly all actives have a fitted effect of over 30% in size; note: potency is the fitted concentration of half-maximal effect)
Summary of the method: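 p53RE-bla cells, seeded at 4,000 per well and rested 5 h at 37 C/5% CO2, received compounds in DMSO for 16 h at 37 C. CellTiter-Glo was then added, and luminescence was read after 30 min at room temperature to gauge cytotoxicity.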

[3] = qHTS assay for small molecules that induce genotoxicity in human embryonic kidney cells expressing luciferase-tagged ATAD5 - cell viability (AID 651634; calls by dose curve; note: nearly all actives have a fitted effect of over 25% in size)
Summary of the method: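 HEK293T ATAD5-luc cells, 2,000/well; compound 15.5 hr, 37C/5% CO2; CellTiter-Fluor 30 min, 37C; fluorescence read.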

[4] = qHTS assay for small molecule disruptors of the mitochondrial membrane potential - cell viability (AID 720634; calls by dose curve; note: nearly all actives have a fitted effect of over 20% in size; note: potency is the fitted concentration of half-maximal effect)
Summary of the method: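 Luminescence from CellTiter-Glo (ATP content) gave viability in HepG2 cells, read in the same wells as the MMP dye assay after 1 hr compound exposure at 37 C.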

[5] = qHTS assay to test for compound auto fluorescence at 590 nm (red) in HepG2 cells (AID 720674)
Summary of the method: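 Compound auto-fluorescence is scored relative to Rose Bengal sodium, measured at 540/590 nm in live HepG2 cultures after 1 hr compound contact (37 C, 5% CO2).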

[6] = qHTS assay to test for compound auto fluorescence at 535 nm (green) in HepG2 cells (AID 720675)
[7] = qHTS assay to test for compound auto fluorescence at 460 nm (blue) in HEK293 cells (AID 720678)
Summary of the method: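 Triamterene serves as the blue fluorophore standard. Compound signal at 405/460 nm is read in HEK293 wells (2,000 cells, 10% dialyzed FBS) after overnight treatment at 37C.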

[8] = qHTS assay to test for compound auto fluorescence at 590 nm (red) in HEK293 cells (AID 720679)
Summary of the method: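 We plated HEK293 cells in 10% dialyzed FBS medium, let them adhere for 4-5 hr, then added 23 nL compound. Overnight at 37C and 5% CO2 preceded fluorescence measurement at 540/590nm.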

[9] = qHTS assay to test for compound auto fluorescence at 535 nm (green) in HEK293 cells (AID 720680)
[10] = qHTS assay to test for compound auto fluorescence at 460 nm (blue) in HEK293 cell free culture (AID 720681)
Summary of the method: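 Test compounds were pinned into cell-free culture medium (DMEM with 10% FBS) and fluorescence was read directly at Ex/Em 405/460 nm. Signals were expressed as fluorescence equivalents of triamterene, with DMSO vehicle as control.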

[11] = qHTS assay to test for compound auto fluorescence at 535 nm (green) in HEK293 cell free culture (AID 720682)
Summary of the method: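 Steps: dispense DMEM/10% FBS into empty wells; pin in compound or DMSO; measure fluorescence at 485/535 nm. Values are fluorescein equivalents.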

[12] = qHTS assay to test for compound auto fluorescence at 590 nm (red) in HepG2 cell free culture (AID 720684)
Summary of the method: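 Ex 540 / Em 590 nm read of compound in cell-free MEM (10% FBS). Rose Bengal sodium reference.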

[13] = qHTS assay to test for compound auto fluorescence at 460 nm (blue) in HepG2 cell free culture (AID 720685)
Summary of the method: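 Cell-free plates of MEM plus 10% FBS received 23 nL compound or DMSO vehicle; blue-channel (405/460 nm) intensity scored against triamterene as reference fluorophore.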

[14] = qHTS assay to test for compound auto fluorescence at 535 nm (green) in HepG2 cell free culture (AID 720686)
[15] = qHTS assay to test for compound auto fluorescence at 460 nm (blue) in HepG2 cells (AID 720687)
Summary of the method: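 Cells (2,000/well in MEM with 10% FBS) attached overnight at 37 C, then were exposed to compound or DMSO for 1 hr at 37 C, 5% CO2. Fluorescence read at Ex/Em 405/460 nm, expressed as triamterene-equivalent signal.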

[16] = molecular target: Glucocorticoid receptor (Homo sapiens) (UniProt P04150); assay: qHTS assay to identify small molecule agonists of the glucocorticoid receptor (GR) signaling pathway (AID 720691; active = well fitted activation curve with a large enough effect in the signal ratio in the repeat runs, not every such curve was filed as active; the % refers to the signal ratio)
Summary of the method: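 HeLa GR-bla reporter line; cells pre-incubated 4 h, compound in DMSO 18 h at 37 C; LiveBLAzer B/G FRET substrate 2 h RT; fluorescence intensity read-out.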

[17] = molecular target: Glucocorticoid receptor (Homo sapiens) (UniProt P04150); assay: qHTS assay to identify small molecule antagonists of the glucocorticoid receptor (GR) signaling pathway (AID 720692; active = well fitted inhibition curve with a large enough effect in the signal ratio in the repeat runs, not every such curve was filed as active; the % refers to the signal ratio; note: potency is the fitted concentration of half-maximal effect)
Summary of the method: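 Read-out: beta-lactamase FRET substrate fluorescence, 2 h at room temperature, in HeLa cells stably carrying a GRE-driven bla reporter. Compounds were co-incubated with 5 nM dexamethasone agonist (final) for 18 h at 37 C.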

[18] = qHTS assay for small molecule disruptors of the mitochondrial membrane potential (AID 720635); note: potency is the fitted concentration of half-maximal effect
Summary of the method: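 HepG2 cells (2,000/well) attached overnight at 37C, then took compound for 1 hr at 37C, 5% CO2. Mito-MPS dye was added for 30 min; fluorescence was read at 490/535 nm (monomers) and 540/590 nm (aggregates).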

[19] = qHTS assay to test for compound auto fluorescence at 590 nm (red) in HEK293 cell free culture (AID 720683)
Summary of the method: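 Tox21 10K library compounds were pinned into cell-free DMEM with 10% FBS and fluorescence was read at excitation 540 nm. Activity is expressed as Rose Bengal sodium equivalency.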

Measured: Potency

Chain of Glucocorticoid receptor (Homo sapiens) (P04150 whole entry, looked up): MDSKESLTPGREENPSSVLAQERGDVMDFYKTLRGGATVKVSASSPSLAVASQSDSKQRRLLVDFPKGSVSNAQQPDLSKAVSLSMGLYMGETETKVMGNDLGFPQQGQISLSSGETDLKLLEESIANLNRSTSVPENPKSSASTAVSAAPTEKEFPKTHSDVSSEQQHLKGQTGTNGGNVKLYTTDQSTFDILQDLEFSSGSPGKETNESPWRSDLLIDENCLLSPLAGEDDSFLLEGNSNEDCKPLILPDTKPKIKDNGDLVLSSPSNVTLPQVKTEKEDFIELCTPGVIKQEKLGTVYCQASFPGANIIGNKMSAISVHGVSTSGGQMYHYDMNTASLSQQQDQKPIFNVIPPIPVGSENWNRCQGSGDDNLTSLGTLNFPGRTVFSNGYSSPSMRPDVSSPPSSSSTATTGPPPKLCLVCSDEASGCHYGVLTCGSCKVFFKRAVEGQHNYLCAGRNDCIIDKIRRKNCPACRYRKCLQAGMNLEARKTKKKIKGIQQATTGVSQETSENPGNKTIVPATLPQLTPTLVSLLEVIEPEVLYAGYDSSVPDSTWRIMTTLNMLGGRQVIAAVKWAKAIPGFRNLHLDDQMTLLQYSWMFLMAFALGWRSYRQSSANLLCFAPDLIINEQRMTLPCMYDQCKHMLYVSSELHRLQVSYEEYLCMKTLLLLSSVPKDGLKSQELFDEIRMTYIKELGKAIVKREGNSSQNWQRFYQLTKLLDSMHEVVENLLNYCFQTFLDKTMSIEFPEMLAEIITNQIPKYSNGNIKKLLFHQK

CCC/C=C/C=O
not listed: [18] | [19]
inactive: all other assays above

OCCNCCO
19.3 µM (active) and inactive: [2]
not listed: [3]
inactive: all other assays above

O=Cc1ccccc1C=O
active: [1] 11.9 µM | [2] 11.9 µM and 12.2 µM | [18] 21.1 µM and 30.6 µM | [17] 6.16 µM
inactive and 61.1 µM (active): [4]
not listed: [3] | [16]
inactive: all other assays above

NC[C@H](O)c1ccc(O)c(O)c1
not listed: [2] | [3] | [14]
inactive: all other assays above
